{"source": "PubChem BioAssay AID602439", "about": "(Southern Research Specialized Biocontainment Screening …, 2012)", "assay": "viability of Vero 76 cells – cell-based, set 3, cytotoxicity control, dose response (AID 602439)", "note": "Results with a measured potency or affinity are listed apart. The source made the active and inactive calls. The rule behind the calls is not given here."}
{"compound": "O=C(Cc1ccccc1)Nc1nc2c(s1)CCCC2", "values": [{"measurement": "outcome", "result": "inactive"}]}
{"compound": "CN1CCN(Cc2nc3ccc([N+](=O)[O-])cc3c(=O)n2-c2ccccc2F)CC1", "values": [{"measurement": "outcome", "result": "inactive"}]}
{"compound": "CN(C(=O)Cc1cccs1)c1nc2c(s1)CCCC2", "values": [{"measurement": "outcome", "result": "inactive"}]}
{"compound": "CCN1CCN(Cc2nc3ccc([N+](=O)[O-])cc3c(=O)n2-c2ccccc2F)CC1", "values": [{"measurement": "outcome", "result": "inactive"}]}
{"compound": "O=c1c2cc([N+](=O)[O-])ccc2nc(CN2CCOCC2)n1-c1ccccc1F", "values": [{"measurement": "outcome", "result": "inactive"}]}
{"compound": "O=C(Cc1cccs1)Nc1nc2ccccc2s1", "values": [{"measurement": "outcome", "result": "inactive"}]}
{"compound": "CC(C)N1CCN(Cc2nc3ccc([N+](=O)[O-])cc3c(=O)n2-c2ccccc2F)CC1", "values": [{"measurement": "outcome", "result": "inactive"}]}
{"compound": "O=C(Cc1cccs1)Nc1nccs1", "values": [{"measurement": "outcome", "result": "inactive"}]}
